An excerpt weighted towards active compounds, which were near 28% of everything screened.
CYP2C9 activ – increases human cytochrome P450 2C9 activity. activation factor at 5 µM. hit rate 1.4% among 96,000. AID 1024. P11712. recombinant CYP2C9, luciferin-H conversion, luminescence; stronger effect = higher value; factor 1 = untreated enzyme, 0 = blocked;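 active means activation factor of 2 or more for CYP2C9 at a 5 µM dose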;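 further: 0 = sulfaphenazole-blocked wells and 1 = vehicle-only wells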
CD11b adhes inh – inhibitors of human CD11b/CD18 binding to fibrinogen; P05107+P11215; inhibition, % at 10 µM; K562 CD11b/CD18 adhesion to fibrinogen, ATPlite luminescence; Mn2+ added to activate the integrin; hit rate 0.54% among 93,000;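 active means primary inhibition of 50% or more at 10 µM, then 40% or more on retest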
CYP2C19 inhib – human CYP2C19 inhibition. P33261. CYP2C19 Supersomes, luciferin-H EGE luminescence, 30 min. inhibition, % at 5 µM. hit rate 21% among 96,000;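 active means CYP2C19 inhibition above a set limit at 5 µM in the primary screen, cut at about 50% in these data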;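 further: plate controls were negative control wells for no effect and 2.5 mM tranylcypromine positive control for full effect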
Target sequence (P33261 whole entry, looked up): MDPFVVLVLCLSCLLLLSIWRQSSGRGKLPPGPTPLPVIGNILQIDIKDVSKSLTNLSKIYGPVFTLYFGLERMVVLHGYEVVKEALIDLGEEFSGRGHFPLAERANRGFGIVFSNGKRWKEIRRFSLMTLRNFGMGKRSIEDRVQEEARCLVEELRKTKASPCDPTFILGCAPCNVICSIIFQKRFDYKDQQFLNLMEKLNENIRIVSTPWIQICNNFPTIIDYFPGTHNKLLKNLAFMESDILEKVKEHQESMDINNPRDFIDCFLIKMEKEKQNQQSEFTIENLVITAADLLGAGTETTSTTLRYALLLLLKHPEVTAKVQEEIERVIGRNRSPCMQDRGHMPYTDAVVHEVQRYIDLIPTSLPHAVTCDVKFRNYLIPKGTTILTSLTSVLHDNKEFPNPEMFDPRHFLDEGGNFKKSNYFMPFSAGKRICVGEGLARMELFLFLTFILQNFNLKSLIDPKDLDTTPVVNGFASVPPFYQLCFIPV
CYP2C19 activ – cytochrome P450 2C19 (human) activation. recombinant CYP2C19, luciferin-H EGE luminescence; stronger effect = higher value; 0 = fully inhibited enzyme, 1 = untreated enzyme. activation factor at 5 µM. 96,000 tested, under 10 active;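 active means activation factor of at least 2 at 5 µM in the primary screen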;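 further: 0 = wells with 2.5 mM tranylcypromine and 1 = vehicle-only wells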
CYP2C9 inhib – blocks human cytochrome P450 2C9 | P11712 | CYP2C9 Supersomes, luciferin-H conversion, luminescence | inhibition, % at 5 µM | hit rate 20% among 96,000 | AID 777;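 active means blocking of liver enzyme CYP2C9 beyond about 50% at 5 µM, limit read from the data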
Mac1 fbg enh – increases human CD11b/CD18 adhesion to fibrinogen; K562 CD11b/CD18 adhesion to fibrinogen, ATPlite luminescence; activation, % at 10 µM; hit rate 0.07% among 93,000;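 active means 10 µM primary screen giving 50% or more activity, confirmed by 40% or more on retest at that dose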
* marks the source's active call; other numbers are inactive results; / = no result given.

SMILES	CYP2C9 activ	CD11b adhes inh	CYP2C19 inhib	CYP2C19 activ	CYP2C9 inhib	Mac1 fbg enh
COc1ccc(N2CSC3=C(C#N)C(c4cc(OC)c(OC)cc4OC)CC(=O)N3C2)c(OC)c1 (stereo not drawn)	0.7	-1	9	0.9	34	-4
CC1=C(C)CS(=O)N(S(=O)(=O)c2ccccc2)C1 (stereo not drawn)	0.8	-6	15	0.8	22	0
Cc1ccc(S(=O)(=O)N/N=C/c2cc(Br)c(C)o2)cc1	0	17	32	0.7	97*	-6
COC(=O)C(O)(CC(=O)c1ccc(OC)cc1)C(F)(F)F (stereo not drawn)	1	/	63*	0.4	4	/
CC(=O)Nc1cc(C(=O)OCC(=O)c2ccc(Cl)cc2Cl)ccc1C	2*	/	34	0.7	-102	/
CCCCCC(C)n1[nH]c(=O)cc1N (stereo not drawn)	0.8	-5	10	0.9	19	-2
COc1ccccc1NC(=O)COc1ccc(/C=N/n2cnnc2)cc1OC	0.3	7	56*	0.4	72*	-8
CN(c1ccccc1)S(=O)(=O)c1ccc(C(=O)OCC(=O)N2CCOCC2)cc1	0.5	3	55*	0.5	48	4
COc1ccc(-n2ncc3c(NCc4ccco4)ncnc32)cc1	0.8	6	22	0.8	21	-2
CCOc1ccccc1NC(=O)CSc1nnc2c(CC)c(C)nc(N)n12	1.4	-6	20	0.8	-37	4
CN(C)c1nc2ccc(OCCN3CCCCC3)cc2s1	0.9	13	4	1	8	-3
COc1cccc(C2(O)CCN(C(=O)C3CCC3)CC2)c1	0.5	-16	64*	0.4	47	1
Cc1[nH]n(CCC#N)c(=O)c1CC(=O)N1CCN(c2ccccc2)CC1	1.3	-11	-14	1.1	-26	-2
CN(C)C(CNC(=O)c1cccc(S(=O)(=O)N2CC3(C)CC2CC(C)(C)C3)c1)c1ccco1 (stereo not drawn)	0.3	-3	75*	0.3	73*	-5
Cc1ccc(N2C(N)=C(C#N)C(c3cccnc3)C3=C2CCCC3=O)cc1 (stereo not drawn)	0.6	-4	14	0.9	36	-3
CCC(=O)Nc1cccc(C(=O)/C=C/c2cc(Br)ccc2OC)c1	1.1	35	62*	0.4	-11	-2
COC(=O)c1ccc(NC(=O)C23CCC(C)(C(=O)O2)C3(C)C)cc1 (stereo not drawn)	1	/	0	1	2	/
COCCOc1cc(Nc2nnc(C(F)(F)F)s2)c(Cl)cc1Cl	0.1	-6	66*	0.3	92*	3
CC(C)(C)Nc1nc2nonc2nc1NC(C)(C)C	0.9	-1	-6	1.1	6	-2
COC(=O)CSc1nnnn1-c1ccccc1	1	-9	56*	0.4	2	-4
Clc1ccc2nc(CN3CCCc4ccccc43)cn2c1	0.1	/	88*	0.1	93*	/
COc1ccc(S(=O)(=O)N2CCN(S(=O)(=O)c3ccc4c(c3)OCCO4)CC2)cc1C	0.1	17	99*	0	87*	-2
N#CC1=C(N)OC2=C(C(=O)CCC2)C1C1C=CCCC1 (stereo not drawn)	0.3	-6	84*	0.2	73*	2
c1ccc2nc3c(nc2c1)[nH]c1ccccc13	0.8	-4	26	0.7	22	-4
COCCn1c(SCC(=O)Nc2cccc(S(N)(=O)=O)c2)nc2ccccc21	0.8	3	31	0.7	18	2
N#CCCN1CCN(S(=O)(=O)c2ccc(S(=O)(=O)NCC3CCCO3)cc2)CC1 (stereo not drawn)	0.9	-21	-23	1.2	6	-2
O=C1c2ccccc2C(=O)N1CCCc1nc2ccccc2c(=O)n1CCCn1ccnc1	0	-11	86*	0.1	99*	50
CN(C)c1ccc(N2CN=C3SCC(=O)N3C2)cc1	0.9	/	13	0.9	10	/
O=C(Nc1ncc(C(F)(F)F)cc1Cl)C1COc2ccccc2O1 (stereo not drawn)	0.8	-6	80*	0.2	21	-1
